Substitutions are numbered along the chain they refer to.
B1: ATCT (dsDNA)
DNA 1: GCTATCTAGTGCTCAGTACGCACTGATCTAGGAAACTTCTGGCAGGACCAGGTCATGAGATCGGAAGAGCACACGTCTGAACTCCAGTCA
DNA 2: TGACTGGAGTTCAGACGTGTGCTCTTCCGATCTCATGACCTGGTCCTGCCAGAAGTTTCCTAGATCAGTGCGTACTGAGCACTAGATAGC
RNA: AAUUUCUACUCUUGUAGAUAGGAAACUUCUGGCAGGACC
B2: CATA (dsDNA)
DNA 1: B1 DNA 1 with A26C, T27A, C28T, T29A
DNA 2: B1 DNA 2 with A62T, G63A, A64T, T65G
RNA: B1 RNA
B3: CGTT (dsDNA)
DNA 1: B1 DNA 1 with A26C, T27G, C28T
DNA 2: B1 DNA 2 with G63A, A64C, T65G
RNA: B1 RNA
B4: ATGC (dsDNA)
DNA 1: B1 DNA 1 with C28G, T29C
DNA 2: B1 DNA 2 with A62G, G63C
RNA: B1 RNA
B5: CTAT (dsDNA)
DNA 1: B1 DNA 1 with A26C, C28A
DNA 2: B1 DNA 2 with G63T, T65G
RNA: B1 RNA
B6: CATC (dsDNA)
DNA 1: B1 DNA 1 with A26C, T27A, C28T, T29C
DNA 2: B1 DNA 2 with A62G, G63A, A64T, T65G
RNA: B1 RNA
B7: CCCA (dsDNA)
DNA 1: B1 DNA 1 with A26C, T27C, T29A
DNA 2: B1 DNA 2 with A62T, A64G, T65G
RNA: B1 RNA
B8: CTAG (dsDNA)
DNA 1: B1 DNA 1 with A26C, C28A, T29G
DNA 2: B1 DNA 2 with A62C, G63T, T65G
RNA: B1 RNA
B9: GATC (dsDNA)
DNA 1: B1 DNA 1 with A26G, T27A, C28T, T29C
DNA 2: B1 DNA 2 with A62G, G63A, A64T, T65C
RNA: B1 RNA
B10: CTGT (dsDNA)
DNA 1: B1 DNA 1 with A26C, C28G
DNA 2: B1 DNA 2 with G63C, T65G
RNA: B1 RNA
B11: CATG (dsDNA)
DNA 1: B1 DNA 1 with A26C, T27A, C28T, T29G
DNA 2: B1 DNA 2 with A62C, G63A, A64T, T65G
RNA: B1 RNA
B12: CACT (dsDNA)
DNA 1: B1 DNA 1 with A26C, T27A
DNA 2: B1 DNA 2 with A64T, T65G
RNA: B1 RNA
B13: GCCA (dsDNA)
DNA 1: B1 DNA 1 with A26G, T27C, T29A
DNA 2: B1 DNA 2 with A62T, A64G, T65C
RNA: B1 RNA
B14: CTCT (dsDNA)
DNA 1: B1 DNA 1 with A26C
DNA 2: B1 DNA 2 with T65G
RNA: B1 RNA
B15: CCCG (dsDNA)
DNA 1: B1 DNA 1 with A26C, T27C, T29G
DNA 2: B1 DNA 2 with A62C, A64G, T65G
RNA: B1 RNA

What follows are binders tested against dAsCas12a E174R (Acidaminococcus sp., UniProt U2UMQ6 1-1307, E174R;D908A;E993A;D1235A) (assay: Spec-seq (native PAGE EMSA with sequencing of bound and unbound); 25 mM Tris-HCl pH 7.4, 150 mM KCl, 5 mM MgCl2, 10% glycerol, 1 mM DTT, 40 ng/uL salmon sperm DNA; 400 nM Cas12a, 480 nM crRNA, 50 nM library, 37 C 1 h; native PAGE at room temperature; high values mean tight binding). Details: protein: recombinant.
With B1 the binding signal was -8.78 lnKA. Binder B2 has a binding signal of -7.55 lnKA. For B3, the binding signal was -8.95 lnKA. Work on B4 yielded a binding signal of -8.95 lnKA. Binder B5 has a binding signal of -8.81 lnKA. For B6, the binding signal was -8.78 lnKA. For B7, the binding signal was -8.63 lnKA. Work on B8 yielded a binding signal of -8.81 lnKA. For B9, the binding signal was -8.27 lnKA. B10 showed a binding signal of -8.89 lnKA. In the case of B11, the binding signal is reported as -8.38 lnKA. Binder B12 has a binding signal of -8.98 lnKA. B13 showed a binding signal of -8.91 lnKA. B14 was tested, and the binding signal was -8.73 lnKA. For B15, the binding signal was -8.56 lnKA.

The binders below were run against dAsCas12a S542R (Acidaminococcus sp., UniProt U2UMQ6 1-1307, S542R;D908A;E993A;D1235A) in the same assay as above. Details: protein: recombinant.
Work on B1 yielded a binding signal of -7.09 lnKA. B2 was tested, and the binding signal was -8.31 lnKA. For B3, the binding signal was -8.31 lnKA. B4 showed a binding signal of -8.32 lnKA. For B5, the binding signal was -8.52 lnKA. B6 gave a binding signal of -8.13 lnKA. Binder B7 has a binding signal of -6.21 lnKA. Work on B8 yielded a binding signal of -8.57 lnKA. Binder B9 has a binding signal of -8.34 lnKA. Work on B10 yielded a binding signal of -8.52 lnKA. Binder B11 has a binding signal of -8.49 lnKA. B12 gave a binding signal of -8.41 lnKA. B13 showed a binding signal of -6.67 lnKA. Work on B14 yielded a binding signal of -7.58 lnKA. In the case of B15, the binding signal is reported as -6.18 lnKA.

The binders below were run against d-enCas12a (Acidaminococcus sp., UniProt U2UMQ6 1-1307, E174R;S542R;K548R;D908A;E993A;D1235A) in the same assay as above. Details: protein: recombinant.
B1 gave a binding signal of -3.06 lnKA. In the case of B2, the binding signal is reported as -2.95 lnKA. Binder B3 has a binding signal of -5.2 lnKA. For B4, the binding signal was -5.32 lnKA. Work on B5 yielded a binding signal of -5.65 lnKA. B6 gave a binding signal of -3.35 lnKA. Binder B7 has a binding signal of -3.48 lnKA. For B8, the binding signal was -5.78 lnKA. Binder B9 has a binding signal of -3.86 lnKA. In the case of B10, the binding signal is reported as -5.79 lnKA. B11 gave a binding signal of -4.73 lnKA. Binder B12 has a binding signal of -4.47 lnKA. Work on B13 yielded a binding signal of -4.72 lnKA. B14 gave a binding signal of -3.44 lnKA. In the case of B15, the binding signal is reported as -4.37 lnKA.

These binders were tested against d-enCas12a-Ultra (Acidaminococcus sp., UniProt U2UMQ6 1-1307, E174R;S542R;K548R;M537R;F870L;D908A;E993A;D1235A) in the same assay as above. Details: protein: recombinant.
B1 gave a binding signal of -0.664 lnKA. With B2 the binding signal was -0.95 lnKA. For B3, the binding signal was -2.1 lnKA. In the case of B4, the binding signal is reported as -2.52 lnKA. For B5, the binding signal was -3.31 lnKA. Work on B6 yielded a binding signal of -1.16 lnKA. Work on B7 yielded a binding signal of -0.7 lnKA. B8 showed a binding signal of -3.2 lnKA. Binder B9 has a binding signal of -1.57 lnKA. Binder B10 has a binding signal of -3.21 lnKA. Work on B11 yielded a binding signal of -2.28 lnKA. B12 showed a binding signal of -1.3 lnKA. With B13 the binding signal was -1.33 lnKA. B14 was tested, and the binding signal was -0.714 lnKA. B15 showed a binding signal of -0.97 lnKA.

Each binder was assayed against dAsCas12a K548R (Acidaminococcus sp., UniProt U2UMQ6 1-1307, K548R;D908A;E993A;D1235A) in the same assay as above. Details: protein: recombinant.
In the case of B6, the binding signal is reported as -8.88 lnKA.

— publication PMC8222333, “AsCas12a ultra nuclease facilitates the rapid generation of therapeutic cell medicines”
